# An excerpt weighted towards active compounds, which were near 4% of everything screened.
# MITF TRPM1 inh – reduces MITF-dependent TRPM1 promoter luciferase signal; hit rate 0.83% among 330,000; AID 488899; inhibition, % at 12.5 µM; SK-MEL-5 TRPM1 promoter luciferase, 24 h;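 active = mean inhibition across replicates of 60% or more, whatever share of single replicates reaches that level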
# Peg3 prom inh – inhibitors of Peg3 promoter. HeLa PEG-Prom luciferase reporter, luminescence, overnight. inhibition, % at 20 µM. hit rate 1.7% among 360,000. AID 588405;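 active = inhibition of at least 50% at 20 µM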
# TWEAK-Fn14 inh – inhibitors of TWEAK-Fn14 interaction signaling; TWEAK-stimulated Fn14 reporter cells, luciferase luminescence, 8 h; inhibition, % at 10 µM; hit rate 2% among 360,000; AID 1159606; in the data active = inhibition above about 50%
# EBV LMP1 NFkB – inhibitors of Epstein-Barr LMP1-induced NF-kappaB reporter; AID 504558; hit rate 0.69% among 350,000; inhibition, % at 12.5 µM; LMP1-induced NF-kappaB luciferase reporter cells, luminescence; in the data active = inhibition above about 41%;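 also: 0% = neutral control wells and 100% = reference inhibitor control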
# HIF-2a inh – blocks HIF-2a reporter activity; hit rate 0.72% among 360,000; inhibition, % at 18.8 µM; AID 624352; 786-0 RCC cells HIF-2a reporter, luciferase luminescence, overnight;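 active = inhibition of the luminescence signal of 40% or more relative to plate controls, in a single-dose primary screen at 18.75 µM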
# TROY signal inh – inhibitors of TROY-dependent NF-kB signaling. hit rate 0.98% among 360,000. AID 1347056. Q293 LMP1-TROYcd NF-kB luciferase reporter, 4 h. inhibition, % at 10 µM;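 active = compounds whose plate-normalised and pattern-corrected inhibition of the luciferase reporter signal at the single screening dose is 50% or more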
# Mdm2-MdmX confirm – Mdm2/MdmX (human) interaction inhibition, confirmed | shares compounds with HIF-2a inh | SaOS-2 split-luciferase Mdm2/MdmX complementation, luminescence | AID 504601 | hit rate 99% among 740 | inhibition, % at 8 µM;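 active = mean inhibition of the luminescence signal across two replicates at or above 26 percent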
# Target sequence (O15151 whole entry, looked up): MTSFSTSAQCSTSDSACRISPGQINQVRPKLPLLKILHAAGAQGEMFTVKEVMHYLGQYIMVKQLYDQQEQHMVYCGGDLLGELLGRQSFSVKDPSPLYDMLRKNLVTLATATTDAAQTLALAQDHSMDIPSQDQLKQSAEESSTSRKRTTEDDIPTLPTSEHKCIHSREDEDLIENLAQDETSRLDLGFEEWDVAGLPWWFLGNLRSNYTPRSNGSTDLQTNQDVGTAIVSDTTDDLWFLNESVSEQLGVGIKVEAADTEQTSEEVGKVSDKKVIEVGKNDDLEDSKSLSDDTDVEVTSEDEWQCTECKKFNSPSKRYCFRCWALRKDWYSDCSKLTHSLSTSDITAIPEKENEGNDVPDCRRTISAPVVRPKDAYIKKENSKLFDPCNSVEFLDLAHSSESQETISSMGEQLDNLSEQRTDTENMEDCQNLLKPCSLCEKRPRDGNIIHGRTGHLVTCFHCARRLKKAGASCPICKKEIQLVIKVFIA
# Target sequence (Q00987 whole entry, looked up): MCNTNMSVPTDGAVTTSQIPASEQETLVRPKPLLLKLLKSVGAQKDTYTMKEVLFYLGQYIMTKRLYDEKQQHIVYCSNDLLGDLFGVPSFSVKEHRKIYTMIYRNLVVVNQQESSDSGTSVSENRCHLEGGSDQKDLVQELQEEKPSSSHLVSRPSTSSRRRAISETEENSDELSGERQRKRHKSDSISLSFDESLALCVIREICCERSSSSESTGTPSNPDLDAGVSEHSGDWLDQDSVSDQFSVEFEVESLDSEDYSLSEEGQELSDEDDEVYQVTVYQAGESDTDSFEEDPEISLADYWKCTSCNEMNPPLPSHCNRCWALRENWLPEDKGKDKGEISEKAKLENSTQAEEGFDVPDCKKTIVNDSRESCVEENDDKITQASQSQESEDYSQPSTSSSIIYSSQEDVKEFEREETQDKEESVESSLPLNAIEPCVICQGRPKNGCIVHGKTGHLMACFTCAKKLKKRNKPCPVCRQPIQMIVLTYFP
# HIF-2a conf – HIF-2a inhibition, single concentration confirmation | shares compounds with HIF-2a inh | 786-0 RCC cells, HIF-2a luciferase reporter luminescence, overnight | inhibition, % at 18.8 µM | hit rate 56% among 1,800 | AID 651580;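 active = mean inhibition across four replicates of at least 40 percent at the single tested concentration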
# HIF-1a cs – inhibits HIF-1a reporter, a counter-screen for HIF-2a inhibitors | shares compounds with HIF-2a inh | MiaPaCa-2 HIF-1a luciferase reporter, desferoxamine, overnight | inhibition, % at 18.8 µM | hit rate 72% among 1,800 | AID 651589;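 active = mean inhibition of the reporter signal across four replicates at the single tested dose of 50% or more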
# Numbers without * were called inactive; ? = inconclusive; . = no result given.
SMILES,MITF TRPM1 inh,Peg3 prom inh,TWEAK-Fn14 inh,EBV LMP1 NFkB,HIF-2a inh,TROY signal inh,HIF-2a conf,HIF-1a cs,others
CCOc1nc2cnccc2n(CC(=O)Nc2c(C)cccc2CC)c1=O,-0.3,-9.0,-10.6,-0.7,3.7,10.3,.,.,
Cc1cc(C(C)(C)CC(C)(C)C)ccc1OCCOCC[N+](C)(C)Cc1ccccc1,96.4*,102.2*,37.2,9.0,-11.3,41.7,.,.,Mdm2-MdmX confirm=103.2*
CCOC(=O)c1c(-c2ccccc2)csc1NC(=O)CSc1nc(C)cc(C)n1,3.7,25.7,35.1,-9.2,19.1,31.7,.,.,
O=C(NC(NC(=S)Nc1ccccc1Cl)C(Cl)(Cl)Cl)c1cccc(Cl)c1 (stereo not drawn),2.2,45.5,76.4*,15.0,44.3*,35.5,19.5,102.0*,
Oc1cc(-c2ccncc2)cc2cccnc12,.,19.6,59.9*,-2.9,15.4,5.1,.,.,Mdm2-MdmX confirm=100.7*
O=C(Nc1nc2c(s1)CCc1ccccc1-2)c1ccco1,-19.7,-209.6,20.3,-10.9,-286.3,-35.6,.,.,
O=C(O)c1ccccc1SCc1cn2cc(Cl)ccc2n1,12.1,-13.1,14.9,1.2,-8.2,-7.6,.,.,
Cc1c(NC(=O)CSc2nnc3c4ccccc4n(CCc4ccccc4)c3n2)c(=O)n(-c2ccccc2)n1C,-15.2,9.1,-30.0,13.6,-29.4,6.0,.,.,Mdm2-MdmX confirm=101.0*
CC(=O)c1c(C)oc2ccc(NS(=O)(=O)c3ccc(O)c(C(=O)O)c3)cc12,-5.3,6.4,0.3,3.3,14.6,-7.9,.,.,
CN1CCN(CC(=O)N2CCn3c4c(c5cc(C6CCCCC6)ccc53)CCCC42)CC1 (stereo not drawn),64.6*,105.5*,-55.2,-77.2,2.9,14.5,.,.,Mdm2-MdmX confirm=103.5*
CCC(C)NC(=O)C1CCC(=O)N1CCc1ccccc1 (stereo not drawn),8.5,-3.5,15.5,1.2,13.9,7.4,.,.,
COc1ccccc1-c1csc2ncnc(Sc3nnnn3C)c12,2.4,30.9,22.6,5.9,19.6,-8.2,.,.,
FC(F)(F)c1nnc(-c2ccccc2)nc1Sc1ccccc1,20.2,71.7*,25.3,2.4,78.4*,18.6,19.2,66.6*,
CC1=CC(C)(C)Nc2ccc(OC(=O)C(C)N3C(=O)c4ccccc4C3=O)cc21 (stereo not drawn),13.1,-17.8,34.4,8.9,78.2*,35.3,89.7*,93.7*,
O=C(Nc1sc2c(c1C(=O)O)CCC2)c1ccccc1Cl,-8.9,20.2,22.6,-6.6,68.0*,16.8,96.9*,-24.8,
COc1ccccc1OCc1ccc(C(=O)NN)cc1,12.3,13.1,-9.2,8.7,1.6,5.9,.,.,
O=C(O)CCSc1ncnc2sc(-c3ccccc3)cc12,.,25.4,86.0*,30.6,91.2*,62.5*,94.3*,84.4*,
O=C(O)c1cccc(NC(=S)NC(=O)c2ccc3ccccc3c2)c1,39.5,24.8,19.8,7.6,73.9*,-30.8,75.6*,-26.0,
Cc1nc(N2CCN(c3ccccc3)CC2)[nH]c(=O)c1C,10.1,-6.3,0.4,-4.4,1.8,-8.3,.,.,
COC(=O)c1ccc(OC(=O)CS(=O)c2ccccc2[N+](=O)[O-])cc1 (stereo not drawn),19.4,0.5,-14.5,-9.6,3.1,7.8,.,.,
Cc1ccc(C)c(NC(=O)COC(=O)c2cc3ccccc3oc2=O)c1,.,9.5,2.8,2.6,5.6,-6.6,.,.,
Cc1noc(C)c1C(=O)OCC(=O)c1c[nH]c2ccccc12,-6.0,-55.6,6.5,-2.4,-47.0,-26.8,.,.,
COCCN(C(=O)CCl)C(C(=O)NC1CCCCC1)c1ccccc1C (stereo not drawn),78.4*,60.3*,47.9,9.1,65.6*,-0.8,23.0,91.3*,
COc1ccc(C2c3ccc4ccccc4c3Oc3ncn(CCCN(C)C)c(=N)c32)cc1 (stereo not drawn),100.6*,112.1*,-189.1,-34.9,93.1*,-43.5,-1.7,104.6*,Mdm2-MdmX confirm=102.0*
CCN(CC)c1ccc(NC(=O)CCCCC(=O)Nc2ccc(N(CC)CC)cc2)cc1,28.6,11.8,1.7,13.5,65.4*,2.7,66.2*,48.9,
SMILES,MITF TRPM1 inh,Peg3 prom inh,TWEAK-Fn14 inh,EBV LMP1 NFkB,HIF-2a inh,TROY signal inh,HIF-2a conf,HIF-1a cs,others
Cc1ccc(C(C)C)c(OCc2nn(CC(=O)c3ccc(Cl)cc3)c3[n+]2CCCCC3)c1,67.4*,112.1*,-19.3,-4.8,49.4*,49.9,15.9,106.5*,
CCCCN(CCCNC(=O)c1ccc2c(c1)NC(=O)CN2C)c1ccccc1,.,66.1*,107.9*,-31.5,44.5*,90.5*,49.2*,93.5*,
Cc1ccc(C)c(NS(=O)(=O)c2ccc(-c3cnc(C4CC4)o3)cc2)c1,51.0,19.9,19.9,16.4,33.7,49.7,.,.,
Cc1noc(C)c1CSCC(=O)Nc1ccc(S(=O)(=O)C(F)F)cc1,-9.8,-12.4,-9.0,5.6,9.8,-3.4,.,.,
CC1=C(CO)C(=O)OC([C@@H](C)C2CC[C@H]3C4C[C@H]5O[C@]56[C@@H](O)C=CC(=O)[C@]6(C)C4CC[C@]23C)C1 (stereo partly drawn),106.4*,109.4*,102.9*,82.9*,94.2*,49.2,97.1*,107.0*,
COc1ccc(/C=C2\SC(=O)N(CCNC(=O)Cn3[nH]c(=O)c4ccccc4c3=O)C2=O)cc1,8.4,12.1,51.0*,3.7,44.6*,35.3,77.2*,11.6,
COc1ccc(CN2C(=O)C3C4C=CC(C4)C3C2=O)cc1 (stereo not drawn),-10.0,13.9,3.2,-10.9,9.1,-12.5,.,.,
CC(=O)C(=Cc1ccc(Cl)cc1)C(=O)c1ccccc1,.,98.8*,94.6*,.,90.5*,19.4,92.3*,105.2*,
CSc1nnc(C(C)(C)C)c(=O)n1/N=C/c1ccc(Cl)cc1,11.6,1.7,-2.9,5.2,8.9,-9.1,.,.,
FC(F)(F)c1nnc(-c2ccccc2)nc1Sc1ccc(Cl)cc1,42.4,73.8*,17.7,1.5,61.7*,19.6,48.1*,91.1*,
O=C(CCS(=O)(=O)c1ccc(F)cc1)Nc1nccs1,.,-11.0,11.5,8.7,-18.1,-8.8,.,.,
Cc1ccc(-n2c(C)c([N+](=O)[O-])c3ccc(O)c(CN(C)C)c32)cc1,-6.3,16.1,75.0*,?,8.3,50.7*,.,.,Mdm2-MdmX confirm=92.2*
Cc1cc(NC(=O)c2ccccc2)c(Cl)cc1N,25.8,-31.0,27.7,-4.6,69.5*,-0.4,84.2*,58.8*,
CN1CCN(C(=O)Nc2cccc3ccccc23)CC1,-4.9,9.5,31.6,-2.7,2.8,30.2,.,.,

# Source: PubChem BioAssay
